# KDM4E inh – inhibitors of human JMJD2E histone demethylase; JMJD2E catalytic domain, FDH-coupled NADH fluorescence (FDH is formaldehyde dehydrogenase); Potency, µM (highest dose often 57.1 µM), for the others: at the highest dose activity change, negative = inhibition, usual class: inhibitors; hit rate 1.6% among 230,000;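 note: potency is the fitted concentration of half-maximal effect; 0% = wells with enzyme and -100% = buffer wells without enzyme; nearly all actives have a fitted effect of over 50% in size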
# Target sequence (B2RXH2 1-337 limits assumed): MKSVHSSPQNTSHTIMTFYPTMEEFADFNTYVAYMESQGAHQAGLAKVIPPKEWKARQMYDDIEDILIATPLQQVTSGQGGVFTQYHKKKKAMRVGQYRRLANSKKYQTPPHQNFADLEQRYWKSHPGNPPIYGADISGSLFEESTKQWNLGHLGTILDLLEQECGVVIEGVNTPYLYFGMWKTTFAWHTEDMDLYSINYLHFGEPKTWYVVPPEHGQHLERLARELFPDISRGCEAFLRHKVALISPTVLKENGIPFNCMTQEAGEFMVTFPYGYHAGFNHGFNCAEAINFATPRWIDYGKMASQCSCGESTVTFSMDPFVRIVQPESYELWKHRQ
# ALDH1A1 block – inhibitors of human aldehyde dehydrogenase 1A1. P00352. Purified ALDH1A1, NADH fluorescence, propionaldehyde substrate. Potency, µM (doses to about 75.3 µM), inactives show at the highest dose activity, negative = inhibition, actives largely listed as inhibitors. hit rate 7.3% among 220,000. AID 1030;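 note: potency is the fitted concentration of half-maximal effect; plate controls were no enzyme wells and a reference inhibitor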
# PNC inhibitor – blocks assembly of the perinucleolar compartment; PC3M PTB-GFP, PNC prevalence imaging, 16 h; hits give low values; activity change (PNC), negative = inhibition, % at 10 µM; hit rate 3.1% among 140,000; AID 2417;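 active = readout at or below -70, meaning at least 70% loss of cells showing the perinucleolar compartment, a nuclear body marking cancer cells; inconclusive = readout between -30 and a set limit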;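 note: plate controls were DMSO wells for no effect and camptothecin positive control wells for full effect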
#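 Read-out is percentage of cells bearing a perinucleolar compartment, from automated 20x imaging of fixed, Hoechst-stained PC3M PTB-GFP cells. Cells were seeded 4 h, then exposed 16 h to compound (23 nl of library stock) in duplicate plates.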
# HPGD inh – inhibitors of human 15-hydroxyprostaglandin dehydrogenase (HPGD); P15428; AID 894; Potency, µM, for inactives: top-dose activity change, negative = inhibition, hits mostly inhibitors; purified HPGD, NADH fluorescence kinetic, PGE2 substrate; hit rate 4.3% among 150,000; note: potency is the fitted concentration of half-maximal effect
#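 20 nM HPGD preincubated 15 min at room temperature with compound in 50 mM Tris-HCl pH 8, 0.01% Tween 20. Started with 1 mM NAD+ and 30 uM prostaglandin E2; NADH fluorescence (360/450 nm) read 5 times over 30-s intervals, last minus first.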
# The depositor's hits bear a star; ? = inconclusive; . = no result shown; ! = not confirmed by another sample; [ ] = dose if it differs, or a comment. Shown are actives, neighbours in structure and some others; about 11% of the full set was active somewhere. Unless noted, calls come from the whole dose curve; as a rule, active = well fitted inhibition curve with a large enough effect (not every such curve was filed as active); inconclusive = small, poorly fitted or top-dose-only effect, or another doubt; inactive = no such curve, though single readings can be large or run the other way. Unless noted, % is set by controls: 0 for no effect and ±100 for the full control effect.
SMILES,KDM4E inh,ALDH1A1 block,PNC inhibitor,HPGD inh
O=C(Nc1ccc(Cl)c(Cl)c1)Nc1nnc(CSc2ccccc2)s1,0.5%,12.4%,19.9,-3.6%
Cc1cc(-c2nc(C)c(C(=O)NNS(=O)(=O)c3ccccc3)s2)no1,7.8%,15.2%,.,.
CCOC(=O)CNC(=O)C12CC3CC(CC(C3)C1)C2,11.6%,4.5%,.,.
CN(C)S(=O)(=O)c1ccc(NC(=O)CN2CCOCC2)cc1,3.8%,.,.,.
CCNC(=O)CCCOc1ccc(Cl)cc1Cl,0.7%,1.1%,-1.4,14.1µM*
COC(=O)c1ccc2c(=O)n(CC3CCCO3)c(SCC(=O)Nc3ccc(OC)cc3OC)nc2c1 (stereo unspecified),-0.2%,.,.,.
C=C(C)COc1ccc(-c2[nH]ncc2Oc2ccccc2OCC)c(O)c1,-3.5%,1.58µM*,-116.6*,17.8µM*
O=C(CCC(=O)NNC(=O)c1ccccc1[N+](=O)[O-])NCc1ccccc1,-9.0%,-6.0%,.,.
Cc1nc(/C(N)=N/OC(=O)Cc2ccccc2)no1,1.1%,10.2%,.,.
Oc1ccccc1C(=S)N1CCCCC1,-1.9%,?,-5.5,14.1µM*
Cc1nnc(NC(=O)C2CCCO2)s1 (stereo unspecified),-3.6%,8.91µM*,?,12.6µM*
O=c1c2ccccc2nc2n1CCC2O (stereo unspecified),10.0%,5.2%,.,.
O=C(O)c1ccc(-c2ccccc2C(F)(F)F)o1,-7.9%,4.5%,0.6,-7.4%
c1cncc(CNc2ccnc(-c3cccnc3)n2)c1,.,-112.1%,.,.
N#CCCn1c(C(C#N)(CCC#N)CCC#N)nc2ccccc21,-3.5%,1.5%,?,-5.6%
COc1ccc(Cl)cc1NC(=O)CSc1nnc(Cc2cccn2C)n1-c1ccc(F)cc1,-10.4%,-2.5%,-85.1*,-3.1%
CCNc1nc(NCC)nc(N(C#N)CCOc2ccccc2)n1,-4.2%,?,.,.
Cc1cc(Br)c2c(c1)C(O)(N1CCCCC1C)C(=O)N2 (stereo unspecified),0.6%,?,6.7,-9.0%
Cc1cc(C)cc(NC(=O)c2ccc(CNc3c(N4CCCC4)c(=O)c3=O)cc2)c1,-3.3%,.,.,.
O=C(NCC1CCCO1)C(=O)N/N=C/c1cc(Cl)ccc1O (stereo unspecified),12.6µM*,.,.,.
CCN(CC)c1ncnc2scc(C3COc4ccccc4O3)c12 (stereo unspecified),3.8%,3.1%,-100.0*,-16.8%
CC(c1nccs1)N(C)C(=O)CCc1nnc(Cc2c[nH]c3ccccc23)o1 (stereo unspecified),-1.8%,20.7%,.,.
NN(CCO)C(=S)Nc1ccc(Cl)cc1,-21.3%,6.0%,.,.
Cc1cccn2c(=O)c3cc(C(=O)NCCc4ccccc4)c(=N)n(CCCn4ccnc4)c3nc12,3.9%,5.62µM*,38.5,.
CCN(CC)C1=CC(=O)OC12CCCCC2,-2.4%,14.1µM*,23.3,35.5µM*
SMILES,KDM4E inh,ALDH1A1 block,PNC inhibitor,HPGD inh
CCOC(=O)c1cccc(NC(=O)CNS(=O)(=O)c2cccs2)c1,0.8%,-4.9%,-100.0*,-10.1%
CCCCC1=CC2=CC(=O)C(C)(OC(=O)CC)C(=O)C2=CN1Cc1ccco1 (stereo unspecified),22.4µM*!,-1.7%[13.5 µM],.,1.3%
CCn1c2ccccc2c2nc3cc(S(=O)(=O)N4CCOCC4)ccc3nc21,-14.0%,1µM*,?,2µM*
Cc1cc(C)cc(NS(=O)(=O)c2ccc3[nH]cc(C(=O)N4CCc5ccccc54)c(=O)c3c2)c1,-1.0%,10µM*,-17.1,-25.7%
COc1cc(C2C(C(C)=O)=C(C)Nc3ncnn32)ccc1O (stereo unspecified),4.1%,7.3%,-15.9,-7.5%
Cc1cc(C)cc(N(C(=O)c2ccccn2)C(C(=O)NC2CCCCC2)c2cccs2)c1 (stereo unspecified),-0.5%,5.9%,50.2,-2.5%
O=C(O)c1cc([N+](=O)[O-])c(NCCC2=CCCCC2)c([N+](=O)[O-])c1,10.9%,10µM*,.,.
COc1cc(C2CC(=O)c3c([nH]c(C(=O)OCCOC(C)C)c3C)C2)cc(OC)c1OC (stereo unspecified),-6.1%,?,15.9,-4.7%
Cc1ccc([N+](=O)[O-])cc1NC(=S)NC(=O)c1cccnc1,2.3%,-6.0%,.,.
COc1ccccc1N1CCN(/N=C/C=C/c2ccccc2[N+](=O)[O-])CC1,-5.0%,.,.,.
Cn1c(=O)c2c(ncn2CCO)n(C)c1=O,6.0%,4.3%,.,-12.7%
CCC1CO1 (stereo unspecified),.,-2.1%,.,-4.5%
C[C@H](C(=O)c1ccncc1)c1ccccn1,.,3.0%[13.5 µM],.,-14.5%

# High-throughput results from PubChem BioAssay.
